Results as given in PubChem BioAssay (Tox21).
Inconclusive results are not listed. Active and inactive are the calls of the source. Unless noted, the call rests on the fitted dose curve; in most records, active means well fitted curve in the direction sought with a large enough effect in the repeat runs; inconclusive means weak or mixed curves; inactive means no such curve, though single readings can be large; an effect the other way counts as inactive or inconclusive.

Key:
[1] = qHTS assay to identify small molecule agonists of the vitamin D receptor (VDR) signaling pathway - cell viability counter screen (AID 743224); further: series mostly up to about 63 µM; nearly all actives have a fitted effect of over 50% in size
Procedure, shortened: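 Here cell health was gauged by luminescent ATP detection (CellTiter-Glo, 30 min RT) in VDR-bla cells that had been incubated with test compounds for 16 h at 37C and 5% CO2.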

[2] = qHTS assay to identify small molecule antagonists of the vitamin D receptor (VDR) signaling pathway - cell viability counter screen (AID 743225); further: nearly all actives have a fitted effect of over 50% in size
Procedure, shortened: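 In this counter screen, VDR-bla HEK 293T cells receive test compound plus 3 nM final calcitriol for 16 h at 37C. Room-temperature steps of 2 h with the beta-lactamase substrate, then 30 min with CellTiter-Glo, precede the luminescence read.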

[3] = qHTS assay to identify small molecule agonists of the NFkB signaling pathway (AID 1159509; active means well fitted curve in the direction sought with a large enough effect in the signal ratio in the repeat runs, not every such curve was filed as active; the % refers to the signal ratio; further: series mostly up to about 61 µM)
Procedure, shortened: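 ME-180 NFkB-bla, 2,000 cells/well, overnight plating; cpd pinned in DMSO, 5 h 37 C; B/G FRET substrate 1.5 h RT; ex 405, em 460/530 nm.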

[4] = qHTS assay to identify small molecule agonists of the NFkB signaling pathway - cell viability counter screen (AID 1159515; calls by dose curve; further: series mostly up to about 61 µM; nearly all actives have a fitted effect of over 55% in size)
Procedure, shortened: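 5 hr compound treatment of NFkB-bla ME-180 cells (2,000/well, seeded overnight beforehand), followed by reporter substrate for 1.5 hr. CellTiter-Glo added afterward; luminescence after 30 min RT.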

[5] = qHTS assay to identify small molecule agonists of the endoplasmic reticulum stress response signaling pathway (AID 1159516; active means well fitted activation curve with a large enough effect in the signal ratio in the repeat runs, not every such curve was filed as active; the % refers to the signal ratio)
Procedure, shortened: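 Reporter HeLa cells (ESRE-beta-lactamase) underwent 5 hr compound incubation at 37 C and 5% CO2 in quantitative HTS format. Detection followed 2 hr of FRET substrate loading at room temperature.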

[6] = qHTS assay to identify small molecule antagonists of the retinoid-related orphan receptor gamma (ROR-gamma) signaling pathway - cell viability counter screen (AID 1159520); further: nearly all actives have a fitted effect of over 50% in size; further: potency means the concentration at half of the fitted maximal effect
Procedure, shortened: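 Cytotoxicity was read from cellular ATP (CellTiter-Glo luminescence) after 16 hr at 37 C with 1 uM doxycycline induction. The inducer was added 2 hr after compound transfer to Tet-on ROR gamma CHO cells.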

[7] = qHTS assay to identify small molecule agonists of the AP-1 signaling pathway - cell viability counter screen (AID 1159525; calls by dose curve; further: nearly all actives have a fitted effect of over 55% in size)
Procedure, shortened: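 Luminescent ATP readout (Cell Titer Glo, 30 min RT), normalised to DMSO and tetra n-octyl ammonium bromide controls. Cells were ME-180 AP-1-bla in 0.5% dialyzed FBS Opti-MEM, with a 5 h, 37 °C compound exposure.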

[8] = qHTS assay to identify small molecule agonists of the AP-1 signaling pathway (AID 1159526; calls by dose curve)
[9] = molecular target: Nuclear receptor ROR-gamma (Homo sapiens) (UniProt P51449); assay: qHTS assay to identify small molecule antagonists of the retinoid-related orphan receptor gamma (ROR-gamma) signaling pathway (AID 1159521; further: nearly all actives have a fitted effect of over 50% in size; further: potency means the concentration at half of the fitted maximal effect)
Procedure, shortened: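 Screening format: cell-based luciferase reporter in CHO cells with doxycycline-inducible RORγ. Compound pre-exposure lasts 2 h, doxycycline is 1 uM final, induction runs 16 h at 37 C, and ONE-Glo luminescence is read.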

[10] = qHTS assay to identify small molecule agonists of the endoplasmic reticulum stress response signaling pathway - cell viability counter screen (AID 1159517; calls by dose curve)
Procedure, shortened: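 HeLa cells carrying an ESRE-driven beta-lactamase reporter receive compound for 5 hr at 37 C. Cell viability is then gauged with CellTiter-Glo by luminescence, 30 min at room temperature.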

Measured: Potency

CCN(CC)C(=O)N(CC)CC
not listed: [9] | [10]
inactive: all other assays above

Oc1ccccc1F
not listed: [2] | [9] | [10]
inactive: all other assays above

CC1=CC(=O)CC(C)(C)C1=O
not listed: [2] | [9] | [10]
inactive: all other assays above

Nc1ccc2ccccc2c1S(=O)(=O)O
not listed: [8] | [10]
inactive: all other assays above

CN1C(=O)CC(c2ccccc2)C1=O (stereo unspecified)
not listed: [9]
inactive: all other assays above

Cc1cn([C@@H]2O[C@H](CO)[C@@H](O)[C@@H]2F)c(=O)[nH]c1=O
not listed: [9] | [10]
inactive: all other assays above

COc1ccc(Nc2ccc(OC)cc2)cc1
not listed: [8] | [10]
inactive: all other assays above

C[C@@H](N)C(=O)O
inactive: [3] | [4] | [10] | [6] | [9] | [7]

Nc1ccc(Oc2ccc(N)c(N)c2)cc1
not listed: [2] | [8] | [10]
inactive: all other assays above

OC[C@H]1O[C@@H](O[C@H]2[C@H](O)[C@@H](O)[C@H](O)O[C@@H]2CO)[C@H](O)[C@@H](O)[C@H]1O
not listed: [9]
inactive: all other assays above

CC1(O)CSC(C)(O)CS1 (stereo unspecified)
not listed: [1] | [8] | [10]
inactive: all other assays above

NC(=O)NS(=O)(=O)c1ccc(Cl)cc1
not listed: [9] | [10]
inactive: all other assays above

CCCCC(CC)COC(=O)COc1cc(Cl)c(Cl)cc1Cl (stereo unspecified)
not listed: [9] | [10]
inactive: all other assays above

CCCCCCCOC(=O)CCC
not listed: [2] | [7] | [10]
inactive: all other assays above

CC(C)C(=O)OCC(C)(C)C(O)C(C)C (stereo unspecified)
not listed: [7] | [10]
inactive: all other assays above

CC(C)=CCC[C@](C)(O)[C@@H]1CC=C(C)CC1
not listed: [1] | [8] | [10]
inactive: all other assays above

O=C(CC(=O)C(F)(F)F)c1ccccc1
not listed: [8] | [10]
inactive: all other assays above

CCCCCCCCCCCCOCCOS(=O)(=O)O
inactive: [3] | [4] | [5] | [6] | [9]

Cc1cc2c(s1)Nc1ccccc1N=C2N1CCN(C)CC1
not listed: [7] | [8] | [10]
inactive: all other assays above

CCN[C@H]1CN(CCCOC)S(=O)(=O)c2sc(S(N)(=O)=O)cc21
not listed: [9] | [10]
inactive: all other assays above

NCCC(O)(P(=O)(O)O)P(=O)(O)O
inactive: [3] | [4] | [5] | [6] | [7] | [8]

CCN(CC)CCOc1ccc(Cc2ccccc2)cc1
not listed: [1] | [5] | [8]
inactive: all other assays above

CCc1cc2cc(OC)c(OC)cc2c(Cc2ccccc2)n1
not listed: [2] | [5] | [8]
inactive: all other assays above

CN(CCCN1c2ccccc2CCc2ccccc21)CC(=O)c1ccc(Cl)cc1
active: [6] 29.8 µM
not listed: [5] | [8]
inactive: all other assays above

CC[C@H]1CC[C@H](NCc2cc3c(cc2OC)[C@H]2C[C@H]2C(=O)N3C)[C@H](c2ccccc2)N1
active: [9] 30.6 µM
inactive: [2] | [3] | [4] | [6] | [7]

O=C(O)C(=O)Cc1c[nH]c2ccccc12
not listed: [5] | [8]
inactive: all other assays above

NC(=O)Cc1cccc(C(=O)c2ccccc2)c1N
not listed: [5] | [9] | [10]
inactive: all other assays above

COc1ccccc1N1CCN(CCCNc2cc(=O)n(C)c(=O)n2C)CC1
not listed: [5] | [9]
inactive: all other assays above

CCc1cc(Cl)c(OC)c(C(=O)NC[C@@H]2CCCN2CC)c1O
not listed: [5] | [8] | [10]
inactive: all other assays above

Cc1c(-c2ccccc2)oc2c(C(=O)OCCN3CCCCC3)cccc2c1=O
not listed: [2] | [5] | [8]
inactive: all other assays above
